Our source for the outcome and AC50 values is PubChem BioAssay (EPA / NIEHS).

Inconclusive results are not listed. The source made the active and inactive calls. The calls were made as follows, unless noted: active = hit-call score of the fitted dose curve at least 0.9, where 1 is the maximum; inconclusive = response in the unintended direction; inactive = score below 0.9.

For orientation: AC50 means the midpoint of the concentration-response curve, whichever way the signal moves.

The nature of the first assay: ACEA_ER_80hr: ACEA Biosciences xCELLigence Real-Time Cell Analysis on Estrogen Receptor Agonism for Proliferation (AID 2282667). To be noted: T47D proliferation, impedance (xCELLigence), 80 h. In outline:
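Estrogen-driven proliferation is captured as electrode impedance in T47D cells 80 h after compound addition. Test articles ran at 8 concentrations, 1:4 dilutions from 100 uM final, in two replicate plates.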
In the case of `CC(Cl)COP(=O)(OCC(C)Cl)OCC(C)Cl` (centres undefined), the call was inactive.

Take `CCCCCCC=O`: the AC50 is 10.9 µM (active).

Turning to `CCCCCCOc1ccc(N)cc1`, the result was inactive.

Turning to `C=CC(C)(CCC=C(C)C)OC(=O)C=Cc1ccccc1` (centres undefined), the outcome was inactive.

As for `CCCCCCCCCCCCCC(=O)OC(C)C`, the molecule was called inactive.

With `CCCCCC(=O)OCC`, the result was inactive.

For the molecule `CCCCCCCOC(=O)c1ccc(O)cc1`, the AC50 is 0.496 µM (active).

`Cc1ccccc1CCO`: the molecule was classed as inactive.

`CCC(C)N` (centres undefined): the result was inactive.

For `COC(OC)(C(=O)c1ccccc1)c1ccccc1`, the call was inactive.

In the case of `[Cl][Eu]([Cl])[Cl]`, the outcome was inactive.

In the case of `Nc1ncnc2nc[nH]c12`, the result was inactive.

Consider `COc1ccc(C(=O)/C(Br)=C\C(=O)O)cc1`, for which the result was inactive.

With `CCN1CN(CC)CN(CC)C1`, the outcome was inactive.

Consider `CCOC(=O)c1ccc(C)cc1`, for which the result was inactive.

`Cc1ccc(S(=O)(=O)N=C=O)cc1`: the result was inactive.

In the case of `C=C(C)C1CC=C(C)CC1` (centres undefined), the call was inactive.

In the case of `Cc1ccc2c(c1)CCCN2`, the call was inactive.

For `COc1cc(C)ccc1O`, the molecule was classed as inactive.

Regarding `C=CC(=O)OCCCCCCOC(=O)C=C`, the AC50 was 10.5 µM (active).

In the case of `c1ccc2sc(SSN3CCOCC3)nc2c1`, the result was inactive.

For the molecule `CCCCOCCOCCOC(C)=O`, the result was inactive.

Take `CC(=O)OCCc1ccccc1`: the call was inactive.

Take `CC(C)CC(=O)OCc1ccccc1`: the molecule was classed as inactive.

On to `CC(=O)OC/C=C(/C)CCC=C(C)C`, for which the outcome was inactive.

In the case of `CCCCCC1=CCCC1=O`, the AC50 was 0.106 µM (active).

With `CCC(C)(O)CCCC(C)C` (centres undefined), the molecule was called inactive.

As for `COc1ccc(C(=O)c2ccccc2)c(O)c1`, the outcome was inactive.

For the molecule `CC(C)(CO)COC(=O)C(C)(C)CO`, the molecule was classed as inactive.

`Cc1c[nH]c(=O)[nH]c1=O`: the call was inactive.

For `CCOB(OCC)OCC`, the result was inactive.

For the molecule `CC(=O)CCC1=C(C)CCCC1(C)C`, the outcome was inactive.

For the molecule `CCCCCCCCCCCC(C)=O`, the molecule was called inactive.

As to `O=C1CCCCCCCCCCC1`, the result was inactive.

For the molecule `Nc1nc(N)nc(-c2ccccc2)n1`, the molecule was called inactive.

On to `CCOC(=O)C1=NOC(c2ccccc2)(c2ccccc2)C1`, for which the molecule was called inactive.

Turning to `Cc1c(O)cccc1O`, the outcome was inactive.

The next assay is described as follows: ATG_CRE_CIS: Attagene CIS-FACTORIAL HepG2 Assay for human cAMP Responsive Element (CRE) binding protein 3 (AID 2282926; active = hit-call score of the fitted dose curve at least 0.9, where 1 is the maximum; inactive = score below 0.9). The following applies: HepG2 CRE cis-reporter, Attagene multiplexed mRNA; actives raise or lower the signal. The essentials:
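Transfected HepG2 were treated for 24 hours, then RNA was extracted and reporter cDNA amplified with sequence-specific primers. Labelled fragments were separated by capillary electrophoresis, and the CRE signal was fitted bidirectionally with DMSO as baseline.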
In the case of `CC(Cl)COP(=O)(OCC(C)Cl)OCC(C)Cl` (centres undefined), the call was inactive.

`CCCCCCC=O`: the result was inactive.

In the case of `CCCCCCOc1ccc(N)cc1`, the result was inactive.

Consider `C=CC(C)(CCC=C(C)C)OC(=O)C=Cc1ccccc1` (centres undefined), for which the molecule was called inactive.

On to `CCCCCCCCCCCCCC(=O)OC(C)C`, for which the outcome was inactive.

Take `CCCCCC(=O)OCC`: the result was inactive.

Consider `CCCCCCCOC(=O)c1ccc(O)cc1`, for which the result was inactive.

As to `Cc1ccccc1CCO`, the molecule was called inactive.

`CCC(C)N` (centres undefined): the molecule was classed as inactive.

Turning to `COC(OC)(C(=O)c1ccccc1)c1ccccc1`, the molecule was called inactive.

With `[Cl][Eu]([Cl])[Cl]`, the molecule was classed as inactive.

With `Nc1ncnc2nc[nH]c12`, the molecule was called inactive.

`COc1ccc(C(=O)/C(Br)=C\C(=O)O)cc1`: the result was inactive.

Consider `CCN1CN(CC)CN(CC)C1`, for which the AC50 is 162 µM (active).

As for `CCOC(=O)c1ccc(C)cc1`, the outcome was inactive.

For the molecule `Cc1ccc(S(=O)(=O)N=C=O)cc1`, the outcome was inactive.

For the molecule `C=C(C)C1CC=C(C)CC1` (centres undefined), the molecule was classed as inactive.

Take `Cc1ccc2c(c1)CCCN2`: the outcome was inactive.

With `COc1cc(C)ccc1O`, the result was inactive.

`C=CC(=O)OCCCCCCOC(=O)C=C`: the result was inactive.

As to `c1ccc2sc(SSN3CCOCC3)nc2c1`, the AC50 was 146 µM (active).

As to `CCCCOCCOCCOC(C)=O`, the outcome was inactive.

On to `CC(=O)OCCc1ccccc1`, for which the outcome was inactive.

Take `CC(C)CC(=O)OCc1ccccc1`: the molecule was classed as inactive.

For `CC(=O)OC/C=C(/C)CCC=C(C)C`, the call was inactive.

Take `CCCCCC1=CCCC1=O`: the call was inactive.

On to `CCC(C)(O)CCCC(C)C` (centres undefined), for which the call was inactive.

For `COc1ccc(C(=O)c2ccccc2)c(O)c1`, the call was inactive.

With `CC(C)(CO)COC(=O)C(C)(C)CO`, the molecule was classed as inactive.

`Cc1c[nH]c(=O)[nH]c1=O`: the molecule was classed as inactive.

For the molecule `CCOB(OCC)OCC`, the outcome was inactive.

In the case of `CC(=O)CCC1=C(C)CCCC1(C)C`, the result was inactive.

With `CCCCCCCCCCCC(C)=O`, the outcome was inactive.

Turning to `O=C1CCCCCCCCCCC1`, the call was inactive.

With `Nc1nc(N)nc(-c2ccccc2)n1`, the outcome was inactive.

Turning to `CCOC(=O)C1=NOC(c2ccccc2)(c2ccccc2)C1`, the result was inactive.

For the molecule `Cc1c(O)cccc1O`, the result was inactive.
